The values below come from PubChem BioAssay (Tox21).

Experiment [1] in a line: qHTS assay to identify small molecule agonists of the estrogen receptor alpha (ER-alpha) signaling pathway in the presence of an antagonist - cell viability counter screen (AID 1259386).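 Note: series mostly up to about 92 µM; cells exposed to compounds for 22 h at 37 °C before the viability read; nearly all actives have a fitted effect of over 30% in size.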 The method, boiled down: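 VM7Luc4E2, stripped-serum pre-culture 5 d; 24hr plating; +ICI-182,780 10.0nM final; cpds 15 conc, 22hr, 37C/5% CO2; CellTiter-Fluor added at 21hr, fluorescence 1hr later.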

For experiment [2], the target named is Progesterone receptor (Homo sapiens) (UniProt P06401). Nature of the experiment: qHTS assay to identify small molecule antagonists of the progesterone receptor (PR) signaling pathway (AID 1346795; active = well fitted inhibition curve with a large enough effect in the signal ratio in the repeat runs, not every such curve was filed as active; the % refers to the signal ratio; note: potency is the fitted concentration of half-maximal effect). The method, boiled down: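 PR-UAS-bla HEK293T cells with beta-lactamase reporter under UAS control, in 2% charcoal-stripped FBS, treated with compounds plus 1 nM promegestone (R5020, final) for 16 hr at 37C. Read-out: FRET beta-lactamase substrate fluorescence after 2 hr at room temperature.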

A short description of experiment [3]: qHTS assay to identify small molecule antagonists of the TGF-beta/Smad signaling pathway - cell viability counter screen (AID 1346824). Note: nearly all actives have a fitted effect of over 50% in size. The method, boiled down:
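SBE-bla HEK 293T cells, incubated overnight, then compound plus 0.25 ng/mL TGF-beta1 (stock added) for 5 hr at 37 C. Viability was read in the same wells by CellTiter-Glo luminescence after 30 min at room temperature.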

A short description of experiment [4]: qHTS assay to identify small molecule agonists of the TGF-beta/Smad signaling pathway - cell viability counter screen (AID 1346829). Note: top concentration of the series differs between compounds; nearly all actives have a fitted effect of over 45% in size. The method, boiled down:
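Luminescence from CellTiter-Glo, read after a 30 min room-temperature incubation, gives cell viability of SBE-bla HEK 293T cells treated 5 hr with compounds at 37 C.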
On the technique in general: In qHTS, concentration-response curves come from the screen itself.

A short description of experiment [5]: qHTS assay to identify small molecule agonists of the TGF-beta/Smad signaling pathway (AID 1346859; active = well fitted activation curve with a large enough effect in the signal ratio in the repeat runs, not every such curve was filed as active; the % refers to the signal ratio; note: series mostly up to about 77 µM). A digest of the protocol:
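SBE-bla HEK293T cells plated overnight, then compound exposure for 5 h at 37 C. Beta-lactamase reporter read with LiveBLAzer B/G FRET substrate after 2 h at room temperature, fluorescence at 405 nm excitation, 460/530 nm emission.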

Experiment [6] deals with Thyrotropin-releasing hormone receptor (Homo sapiens) (UniProt P34981). Nature of the experiment: qHTS assay to identify small molecule antagonists of the thyrotropin-releasing hormone receptor (TRHR) signaling pathway (AID 1346877; active = well fitted inhibition curve with a large enough effect in the repeat runs, not every such curve was filed as active; note: series mostly up to about 51 µM). The method, boiled down:
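Intracellular calcium fluorescence, read kinetically every second over 3 min, reports TRH-evoked signalling in HEK293 cells carrying TRHR. Test compounds were added 5 min ahead of a 1 nM TRH challenge.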

Experiment [7] shares this target. Nature of the experiment: qHTS assay to identify small molecule agonists of the thyrotropin-releasing hormone receptor (TRHR) signaling pathway (AID 1346891; calls by dose curve; note: series mostly up to about 58 µM). The method, boiled down:
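HEK293 cells expressing TRHR plated 18 h at 37 C/5% CO2, calcium dye-loaded 2 h at 37 C, then compound added (agonist mode); kinetic calcium fluorescence read 3 min at 1 s intervals; 15 concentrations in triplicate.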

Experiment [8] in a line: Human pregnane X receptor (PXR) small molecule agonists, qHTS cell viability counter screen (AID 1346977). Note: nearly all actives have a fitted effect of over 50% in size. The method, boiled down:
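PXR-Luc HepG2 cells (2,000/well, 5% charcoal-stripped FBS) preincubated 5 hr, then exposed to compounds 24 hr at 37 C. Viability read in the same wells by CellTiter-Fluor fluorescence, reagent added at 23 hr, 1 hr incubation.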

Experiment [9] can be described thus: Caspase-3/7 induction in HepG2 cells by small molecules, qHTS assay (AID 1346978). Note: nearly all actives have a fitted effect of over 15% in size. The method, boiled down: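 Wild-type HepG2 cells, 2,000/well, settled 5 hr at 37 C and 5% CO2, then compound-treated for 17 hr; caspase-3/7 activity read by luminescent Caspase-Glo 3/7 after 30 min at room temperature.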
A short description of experiment [10]: Caspase-3/7 induction in CHO-K1 cells by small molecules, qHTS assay (AID 1346980). Note: nearly all actives have a fitted effect of over 15% in size. A digest of the protocol:
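Wild-type CHO-K1 cells exposed to compounds for 17hr at 37 C, 5% CO2. Caspase-3/7 activity then measured by Caspase-Glo 3/7 luminescence after 30min at room temperature.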

A short description of experiment [11]: Caspase-3/7 induction in HepG2 cells by small molecules, qHTS cell viability counter screen (AID 1346981). Note: series mostly up to about 92 µM; nearly all actives have a fitted effect of over 30% in size. A digest of the protocol: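 HepG2, WT, 2,000 cells/well; 5 hr pre-incubation 37 C/5% CO2; compound pin-transferred from DMSO; 16 hr exposure; CellTiter-Fluor, 1 hr; fluorescence read.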
In experiment [12] the target is Progesterone receptor (Homo sapiens) (UniProt P06401). Nature of the experiment: qHTS assay to identify small molecule agonists of the progesterone receptor (PR) signaling pathway (AID 1346784; calls by dose curve; note: nearly all actives have a fitted effect of over 30% in size). The method, boiled down:
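PR-UAS-bla HEK 293T cells (beta-lactamase reporter under UAS) in 2% charcoal-stripped FBS, dosed with 23 nL compound after 6 hr, incubated 16hr at 37C. LiveBLAzer B/G FRET substrate added, fluorescence read after 2 hours.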

Experiment [13] is described as follows: qHTS assay to identify small molecule antagonists of the progesterone receptor (PR) signaling pathway - cell viability counter screen (AID 1346798). Note: series mostly up to about 92 µM; nearly all actives have a fitted effect of over 50% in size. The method, boiled down: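 PR-UAS-bla HEK293T cells, 3,000/well in 2% charcoal-stripped FBS medium, dosed with compounds plus R5020 agonist and incubated 16 h at 37C. Viability then measured in the same wells by CellTiter-Glo luminescence after 30 min at RT.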

Experiment [14] is described as follows: qHTS assay to identify small molecule agonists of the progesterone receptor (PR) signaling pathway - cell viability counter screen (AID 1346799; calls by dose curve; note: nearly all actives have a fitted effect of over 45% in size). A digest of the protocol:
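Counter screen in the PR-UAS-bla HEK293T wells (2% charcoal-stripped FBS, 16 h compound exposure at 37 C) after the bla read. CellTiter-Glo added, 30 min at room temperature, luminescence read as cell viability.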

Experiment [15] in a line: Caspase-3/7 induction in CHO-K1 cells by small molecules, qHTS cell viability counter screen (AID 1346979). Note: nearly all actives have a fitted effect of over 35% in size. A digest of the protocol:
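Wild-type CHO-K1 cells (1,500/well) treated with compound after 5 h plating; after 16 h at 37C, viability read as CellTiter-Fluor fluorescence following 1 h reagent incubation, in the same wells as the caspase read.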

Experiment [16] concerns the target Nuclear receptor subfamily 1 group I member 2 (Homo sapiens) (UniProt O75469). Nature of the experiment: Human pregnane X receptor (PXR) small molecule agonists, qHTS assay (AID 1346982). Note: nearly all actives have a fitted effect of over 35% in size. Note: potency is the fitted concentration of half-maximal effect. The method, boiled down: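 Luciferase signal from ONE-Glo (30 min, room temperature) measured activation of hPXR-driven CYP3A4 reporter expression in PXR-Luc HepG2 cells treated with compounds for 24 hr at 37 C.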

In experiment [17] the target is Nuclear receptor subfamily 1 group I member 2 (Rattus norvegicus) (UniProt Q9R1A7). Nature of the experiment: Rat pregnane X receptor (rPXR) activation by small molecules, qHTS assay (AID 1346983). Note: nearly all actives have a fitted effect of over 20% in size. The note with it: rPXR luciferase reporter cells, One-Glo luminescence, 24 h; hits give high values. The method, boiled down:
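Cell-based rPXR activation assay: rPXR cells, 2,000 per well, rested 5hr at 37 C, then exposed to compounds in DMSO for 24 hr at 37 C. Luciferase activity read by One-Glo luminescence after 30 min at room temperature.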

Experiment [18] concerns the target Nuclear receptor subfamily 1 group I member 2 (Homo sapiens) (UniProt O75469). Nature of the experiment: CYP3A4 induction through human pregnane X receptor (PXR) by small molecules, qHTS assay (AID 1346984). Note: nearly all actives have a fitted effect of over 40% in size. The method, boiled down: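 Luminescence readout: luciferase signal after One-Glo (30 min, room temperature), following 3 h at 37C with 3uM final Luciferin-IPA P450 substrate. Cells were DPX-2 (HepG2, PXR/CYP3A4-luc co-transfected) dosed for 24 h.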

Experiment [19] shares this target. Nature of the experiment: Human pregnane X receptor (PXR) activation by small molecules, qHTS assay (AID 1346985). Note: nearly all actives have a fitted effect of over 40% in size. The method, boiled down:
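DPX-2 cells (HepG2 co-transfected with a PXR response element and a CYP3A4-promoter luciferase construct) were seeded at 2,000 per well, rested 5 hr at 37C, then exposed to DMSO-dissolved compounds for 24 hr. Activation was read as luciferase luminescence.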

Values without a mark were called inactive. Records with an inconclusive call do not appear. Active and inactive are the calls of the source. Unless noted, calls come from the whole dose curve; as a rule, active = well fitted curve in the direction sought with a large enough effect in the repeat runs; inconclusive = weak or mixed curves; inactive = no such curve, though single readings can be large; an effect the other way counts as inactive or inconclusive.
% is set by controls: 0 for no effect and ±100 for the full control effect.

Chain of Nuclear receptor subfamily 1 group I member 2 (Homo sapiens) (O75469 whole entry, looked up): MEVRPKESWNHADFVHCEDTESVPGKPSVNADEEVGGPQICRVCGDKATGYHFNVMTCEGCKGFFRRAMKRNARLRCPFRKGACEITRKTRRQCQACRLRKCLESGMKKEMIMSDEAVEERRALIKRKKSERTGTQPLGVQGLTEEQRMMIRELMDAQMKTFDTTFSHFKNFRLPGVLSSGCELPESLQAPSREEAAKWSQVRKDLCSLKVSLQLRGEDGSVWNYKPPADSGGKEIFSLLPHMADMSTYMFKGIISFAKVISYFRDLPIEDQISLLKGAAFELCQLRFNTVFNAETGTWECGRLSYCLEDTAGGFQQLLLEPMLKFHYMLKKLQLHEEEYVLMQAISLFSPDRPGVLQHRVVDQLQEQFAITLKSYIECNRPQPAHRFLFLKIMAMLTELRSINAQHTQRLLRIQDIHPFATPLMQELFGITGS
Chain of Progesterone receptor (Homo sapiens) (P06401 whole entry, looked up): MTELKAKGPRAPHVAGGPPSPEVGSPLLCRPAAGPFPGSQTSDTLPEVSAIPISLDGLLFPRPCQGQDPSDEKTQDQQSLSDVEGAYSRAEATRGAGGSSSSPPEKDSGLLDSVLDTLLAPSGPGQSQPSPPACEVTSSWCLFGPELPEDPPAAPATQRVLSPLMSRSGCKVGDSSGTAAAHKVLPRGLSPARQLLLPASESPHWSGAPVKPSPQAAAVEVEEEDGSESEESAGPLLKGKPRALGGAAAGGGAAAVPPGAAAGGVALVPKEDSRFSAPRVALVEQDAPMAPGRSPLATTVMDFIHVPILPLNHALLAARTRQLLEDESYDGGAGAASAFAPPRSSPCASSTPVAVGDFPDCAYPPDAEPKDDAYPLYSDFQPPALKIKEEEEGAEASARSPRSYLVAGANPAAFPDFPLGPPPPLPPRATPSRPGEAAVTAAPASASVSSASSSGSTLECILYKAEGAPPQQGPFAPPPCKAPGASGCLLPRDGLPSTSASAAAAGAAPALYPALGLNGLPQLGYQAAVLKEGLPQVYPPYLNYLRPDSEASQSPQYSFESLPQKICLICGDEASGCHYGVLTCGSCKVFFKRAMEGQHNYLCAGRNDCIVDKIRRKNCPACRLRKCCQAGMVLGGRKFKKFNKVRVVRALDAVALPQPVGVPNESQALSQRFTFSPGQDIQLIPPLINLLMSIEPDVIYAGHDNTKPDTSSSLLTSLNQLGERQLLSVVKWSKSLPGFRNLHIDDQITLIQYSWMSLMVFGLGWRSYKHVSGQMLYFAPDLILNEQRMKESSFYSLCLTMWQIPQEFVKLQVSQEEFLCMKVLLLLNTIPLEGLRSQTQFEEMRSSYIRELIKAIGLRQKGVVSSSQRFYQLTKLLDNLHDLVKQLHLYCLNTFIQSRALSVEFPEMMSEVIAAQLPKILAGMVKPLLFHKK
Chain of Thyrotropin-releasing hormone receptor (Homo sapiens) (P34981 whole entry, looked up): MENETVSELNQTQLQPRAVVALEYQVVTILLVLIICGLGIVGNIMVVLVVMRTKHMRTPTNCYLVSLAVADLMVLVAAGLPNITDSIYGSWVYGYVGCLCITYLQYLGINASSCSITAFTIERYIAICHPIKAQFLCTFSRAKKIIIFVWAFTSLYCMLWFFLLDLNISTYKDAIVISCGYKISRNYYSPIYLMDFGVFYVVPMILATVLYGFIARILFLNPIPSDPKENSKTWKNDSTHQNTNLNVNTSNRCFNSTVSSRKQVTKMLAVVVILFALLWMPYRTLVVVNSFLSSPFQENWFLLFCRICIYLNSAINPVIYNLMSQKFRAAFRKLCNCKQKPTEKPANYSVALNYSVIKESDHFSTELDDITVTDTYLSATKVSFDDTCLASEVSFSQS
Chain of Nuclear receptor subfamily 1 group I member 2 (Rattus norvegicus) (Q9R1A7 whole entry, looked up): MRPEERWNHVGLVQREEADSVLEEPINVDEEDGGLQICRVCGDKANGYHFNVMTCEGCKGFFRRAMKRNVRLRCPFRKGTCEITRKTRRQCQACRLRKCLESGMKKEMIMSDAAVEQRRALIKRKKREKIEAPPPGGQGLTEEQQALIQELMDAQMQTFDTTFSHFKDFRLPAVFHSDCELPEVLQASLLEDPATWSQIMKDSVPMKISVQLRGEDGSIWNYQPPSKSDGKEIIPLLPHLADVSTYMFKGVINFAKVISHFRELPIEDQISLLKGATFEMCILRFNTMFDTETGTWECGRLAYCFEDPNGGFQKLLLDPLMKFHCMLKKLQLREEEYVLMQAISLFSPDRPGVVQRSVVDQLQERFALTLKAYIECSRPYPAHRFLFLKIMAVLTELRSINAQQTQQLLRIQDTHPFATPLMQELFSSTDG

Take `O=C(OCC(O)CO)c1ccccc1Nc1ccnc2c(C(F)(F)F)cccc12` (configuration not stated): the Potency result in experiment [1], in [8], in experiment [9] and in experiment [11] was “inactive” each time. For the same molecule, in [2], the Potency is 29.8 µM (active). Moreover, the molecule was classed as inactive in experiment [3], in experiment [4], in [5], in experiment [6], in experiment [7] and in [10].
With `NCCS`, the Potency entry in experiment [12], in [2], in experiment [13], in [14], in [8] and in experiment [9] was “inactive” in each case. Further, the Potency entry in experiment [15], in [11], in experiment [16], in experiment [18] and in [19] was “inactive” in each case. In addition, the call in [3], in experiment [4], in experiment [5], in [6], in experiment [7] and in experiment [10] was inactive. Moreover, in experiment [17], the max activation was -0.0213%.
In the case of `COC(=O)[C@@H]1[C@H]2C[C@H]3c4[nH]c5ccccc5c4CCN3C[C@@H]2CC[C@@H]1O`, the Potency result in experiment [1], in experiment [2], in experiment [13], in experiment [8], in [9] and in [15] was “inactive” in each case. In addition, the Potency entry in [11] was “inactive”. The call in [3], in experiment [4], in experiment [5], in experiment [6], in experiment [7] and in [10] was inactive.
Regarding `CC[C@H](C)C(=O)O[C@H]1C[C@H](O)C=C2C=C[C@H](C)[C@H](CC[C@@H](O)C[C@@H](O)CC(=O)O)[C@H]21`, the Potency result in experiment [1], in experiment [12], in experiment [2], in experiment [13], in [14] and in [8] was “inactive” each time. In addition, the Potency result in experiment [9], in [15], in experiment [11], in experiment [16], in experiment [18] and in experiment [19] was “inactive” throughout. Besides, the molecule was classed as inactive in experiment [4] and in [5]. The max activation in experiment [17] was -0.271%.
Take `CC(=O)Nc1ccc(S(=O)(=O)Cl)cc1`: the Potency result in experiment [2], in experiment [14], in experiment [8], in [9], in [15] and in experiment [11] was “inactive” each time. The molecule was called inactive in [3], in experiment [4], in experiment [5], in experiment [6], in experiment [7] and in experiment [10].
As to `C#CC(C)N(C)C(=O)Nc1ccc(Cl)cc1` (configuration not stated), the Potency entry in experiment [1], in [12], in experiment [14], in experiment [8], in [9] and in [15] was “inactive” each time. Besides, the Potency entry in experiment [11] was “inactive”. Besides, the call in experiment [3], in experiment [5], in experiment [6], in experiment [7] and in experiment [10] was inactive. For the same molecule, the Potency in [16] was 61.1 µM (active).
As to `Brc1ccc(-c2ccccc2)cc1`, the Potency result in experiment [1], in experiment [13], in [8], in [9], in [15] and in [16] was “inactive” each time. In addition, the molecule was called inactive in [3], in [4], in experiment [5] and in experiment [10].
For `C=C(C)C(=O)OCC(C)(C)COC(=O)C(=C)C`, the Potency result in [1], in experiment [12], in [2], in [13], in experiment [14] and in experiment [8] was “inactive” in each case. Also, the Potency entry in experiment [9] and in experiment [15] was “inactive” each time. Also, the molecule was classed as inactive in experiment [4], in [5], in experiment [6], in experiment [7] and in experiment [10].
As for `CCOCCOCCOCC`, the Potency entry in [1], in experiment [13], in [14], in experiment [8], in experiment [9] and in experiment [15] was “inactive” in each case. Further, in experiment [11], the Potency result was “inactive”. Also, the molecule was classed as inactive in [4], in experiment [5], in experiment [6], in [7] and in experiment [10].
